The results in this text go back to PubChem BioAssay (EPA / NIEHS).

Experiment [1] deals with Estrogen receptor (Homo sapiens) + Estrogen receptor beta (Homo sapiens) (UniProt P03372+Q92731). Briefly: OT_ER_ERaERb_1440: Odyssey Thera (OT) 24-hour HEK293T Protein-Complementation Assay for Estrogen Receptor-alpha/-beta Homodimer (AID 2283356).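 Note: heteromer of ER alpha and ER beta binding domains; hits raise reporter fluorescence and both agonists and antagonists give an increase.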 The method in brief: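 24 h exposure; HEK293T PCA cells with ERα/ERβ LBD fragments; signal rise in nuclear or whole-cell fluorescence over vehicle.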
Estrogen receptor (Homo sapiens) + Estrogen receptor beta (Homo sapiens), sequence (P03372 whole entry, looked up, the tested form may be a part): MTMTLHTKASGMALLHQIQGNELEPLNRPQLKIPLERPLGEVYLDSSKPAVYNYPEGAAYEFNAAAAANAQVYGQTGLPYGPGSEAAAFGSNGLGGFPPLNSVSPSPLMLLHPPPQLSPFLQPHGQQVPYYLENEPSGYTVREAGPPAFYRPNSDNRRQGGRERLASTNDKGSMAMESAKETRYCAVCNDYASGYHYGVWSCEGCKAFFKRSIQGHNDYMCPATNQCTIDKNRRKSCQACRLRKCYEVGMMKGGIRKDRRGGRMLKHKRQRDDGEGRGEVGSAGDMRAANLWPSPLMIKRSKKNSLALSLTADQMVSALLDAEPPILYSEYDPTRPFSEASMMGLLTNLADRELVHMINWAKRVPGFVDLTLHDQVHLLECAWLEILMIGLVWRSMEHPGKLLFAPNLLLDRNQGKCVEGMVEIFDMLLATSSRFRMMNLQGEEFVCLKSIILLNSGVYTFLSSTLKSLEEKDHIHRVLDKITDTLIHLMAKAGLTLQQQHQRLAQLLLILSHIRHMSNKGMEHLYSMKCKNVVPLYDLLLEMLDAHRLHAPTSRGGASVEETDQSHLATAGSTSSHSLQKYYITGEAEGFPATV
Estrogen receptor (Homo sapiens) + Estrogen receptor beta (Homo sapiens), sequence (Q92731 whole entry, looked up, the tested form may be a part): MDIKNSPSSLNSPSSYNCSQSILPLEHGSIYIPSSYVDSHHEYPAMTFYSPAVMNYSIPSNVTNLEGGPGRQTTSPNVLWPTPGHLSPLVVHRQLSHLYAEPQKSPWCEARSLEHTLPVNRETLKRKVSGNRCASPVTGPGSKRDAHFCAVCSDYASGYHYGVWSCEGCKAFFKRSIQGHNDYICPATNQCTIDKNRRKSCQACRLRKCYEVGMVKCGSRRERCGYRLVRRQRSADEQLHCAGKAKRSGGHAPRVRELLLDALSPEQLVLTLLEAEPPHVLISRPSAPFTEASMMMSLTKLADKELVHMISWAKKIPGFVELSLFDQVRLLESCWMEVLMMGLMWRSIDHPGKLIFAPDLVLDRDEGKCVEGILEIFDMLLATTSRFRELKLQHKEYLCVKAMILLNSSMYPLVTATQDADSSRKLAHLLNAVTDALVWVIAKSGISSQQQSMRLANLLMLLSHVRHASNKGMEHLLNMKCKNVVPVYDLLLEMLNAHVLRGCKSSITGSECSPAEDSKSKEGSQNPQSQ

Experiment [2] deals with Estrogen receptor beta (Homo sapiens) (UniProt Q92731). Briefly: OT_ER_ERbERb_0480: Odyssey Thera (OT) 8-hour HEK293T Protein-Complementation Assay for Estrogen Receptor-beta/-beta Homodimer (AID 2283357).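 Note: active means signal gain over DMSO baseline.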 Summed up:
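Homodimerization of ER-beta LBD measured by protein-fragment complementation in HEK293T; 8 h dosing; fixed, Draq5 counterstain; fluorescence intensity gain over DMSO baseline, positive fitting direction; laser scanning cytometry.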

The target of experiment [3] is Peroxisome proliferator-activated receptor gamma (Homo sapiens) (UniProt P37231). Briefly: NVS_NR_hPPARg: NovaScreen (NVS) Nuclear Receptor Binding Assay for human Peroxisome Proliferator-activated Receptor gamma (PPARg) (AID 2283370). The method in brief: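 Extracted receptor protein, cell-free; compound incubated 2 h then fluorescence polarization read. Baseline: DMSO. Actives from 25 uM duplicate screen re-run across concentrations.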
Peroxisome proliferator-activated receptor gamma (Homo sapiens), sequence (P37231 whole entry, looked up): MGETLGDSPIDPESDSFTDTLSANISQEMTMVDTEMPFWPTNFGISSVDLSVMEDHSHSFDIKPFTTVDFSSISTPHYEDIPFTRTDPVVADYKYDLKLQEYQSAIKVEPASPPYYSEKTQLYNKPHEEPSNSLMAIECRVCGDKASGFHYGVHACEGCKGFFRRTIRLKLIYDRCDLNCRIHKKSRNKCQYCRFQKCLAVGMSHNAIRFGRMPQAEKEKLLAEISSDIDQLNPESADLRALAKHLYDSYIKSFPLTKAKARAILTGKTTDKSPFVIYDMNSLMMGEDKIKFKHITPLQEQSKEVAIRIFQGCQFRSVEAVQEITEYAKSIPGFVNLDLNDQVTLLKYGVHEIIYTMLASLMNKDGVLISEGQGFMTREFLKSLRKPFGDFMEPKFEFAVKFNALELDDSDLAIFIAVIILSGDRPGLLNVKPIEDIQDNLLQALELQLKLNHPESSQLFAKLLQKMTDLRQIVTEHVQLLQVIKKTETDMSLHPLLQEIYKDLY

Experiment [4] concerns the target Estrogen receptor beta (Homo sapiens) (UniProt Q92731). Briefly: OT_ER_ERbERb_1440: Odyssey Thera (OT) 24-hour HEK293T Protein-Complementation Assay for Estrogen Receptor-beta/-beta Homodimer (AID 2283380).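 Note: scored as signal increase over DMSO baseline for both agonists and antagonists.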 Summed up:
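HEK293T cells stably expressing ER beta LBD (aa 310-547) homodimer fragment-complementation reporter, dosed 24 h. Cells formaldehyde-fixed, Draq5-stained; gain in nuclear (agonist) or nuclear plus cytoplasmic (antagonist) fluorescence versus DMSO read by laser scanning cytometry.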

Experiment [5] concerns the target Estrogen receptor (Homo sapiens) (UniProt P03372). Briefly: OT_ERa_GFPERaERE_0480: Odyssey Thera (OT) 8-hour HeLa Transcription Induction Assay for Estrogen Receptor (AID 2283381; active = hit-call score of the fitted dose curve at least 0.9, where 1 is the maximum; inactive = score below 0.9). The method in brief:
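GFP-ERE reporter, HeLa, 8 h exposure. Readout: fluorescence microscopy, high-content image analysis. Fit direction positive vs DMSO negative control.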

Experiment [6] concerns the target human Peroxisome Proliferator-activated Receptor alpha (PPARa), PPARA (gene 5465) (UniProt Q07869). Briefly: NVS_NR_hPPARa: NovaScreen (NVS) Nuclear Receptor Binding Assay for human Peroxisome Proliferator-activated Receptor alpha (PPARa) (AID 2283359).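 Note: activity means loss of TR-FRET signal versus DMSO baseline.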 The method in brief:
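TR-FRET signal measured at 1 h post-dosing; loss-of-signal versus DMSO negative control taken as activity. Extracted gene-protein, cell-free format. Initial single-point duplicates at 25 uM, then concentration-response retests.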

The target of experiment [7] is Agonist Androgen Response Element (ARE), AR (gene 367) (UniProt P10275). Briefly: OT_AR_ARELUC_AG_1440: Odyssey Thera (OT) 24-hour CHO-K1 Luciferase Assay for Agonist Androgen Response Element (ARE) (AID 2283379). Summed up: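 Gain-of-signal reporter endpoint: cells (CHO-K1, hamster) are treated 24 h, luciferin/ATP reagent added, and luminescence compared with DMSO baseline.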
Agonist Androgen Response Element (ARE), AR (gene 367), sequence (P10275 whole entry, looked up): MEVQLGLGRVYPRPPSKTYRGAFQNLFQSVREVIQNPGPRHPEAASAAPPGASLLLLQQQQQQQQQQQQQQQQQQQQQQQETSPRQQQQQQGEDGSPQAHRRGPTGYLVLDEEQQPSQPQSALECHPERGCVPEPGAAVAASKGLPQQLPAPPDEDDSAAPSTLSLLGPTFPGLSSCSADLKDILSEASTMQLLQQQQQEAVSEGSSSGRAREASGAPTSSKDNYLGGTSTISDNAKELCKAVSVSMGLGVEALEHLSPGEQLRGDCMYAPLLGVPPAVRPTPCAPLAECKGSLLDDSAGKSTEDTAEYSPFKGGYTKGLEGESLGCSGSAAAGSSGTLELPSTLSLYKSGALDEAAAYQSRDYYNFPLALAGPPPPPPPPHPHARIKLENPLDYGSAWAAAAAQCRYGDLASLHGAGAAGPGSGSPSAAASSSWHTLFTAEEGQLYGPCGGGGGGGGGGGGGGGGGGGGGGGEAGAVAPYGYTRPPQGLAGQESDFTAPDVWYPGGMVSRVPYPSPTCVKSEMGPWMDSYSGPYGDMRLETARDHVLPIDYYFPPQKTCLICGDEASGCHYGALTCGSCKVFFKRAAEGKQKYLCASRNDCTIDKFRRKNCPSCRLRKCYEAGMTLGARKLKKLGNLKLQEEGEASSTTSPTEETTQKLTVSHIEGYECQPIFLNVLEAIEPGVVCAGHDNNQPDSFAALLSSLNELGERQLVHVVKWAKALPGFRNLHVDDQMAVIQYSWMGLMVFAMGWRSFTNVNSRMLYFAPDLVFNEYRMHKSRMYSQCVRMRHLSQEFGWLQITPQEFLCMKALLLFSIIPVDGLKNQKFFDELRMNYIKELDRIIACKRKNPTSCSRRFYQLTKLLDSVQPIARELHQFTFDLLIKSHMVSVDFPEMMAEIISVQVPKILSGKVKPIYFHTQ

Experiment [8] has as its target Nuclear receptor subfamily 1 group I member 2 (Homo sapiens) (UniProt O75469). Briefly: NVS_NR_hPXR: NovaScreen (NVS) Nuclear Receptor Binding Assay for human Pregnane X Receptor (PXR) (AID 2283365).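 Note: a drop in FRET signal versus DMSO baseline means the compound binds.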 The method in brief:
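Read-out: TR-FRET, human PXR, 2 h post-dosing, cell-free. Loss of signal vs DMSO taken as binding activity; 25 uM primary, concentration series secondary.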

Experiment [9] addresses human Dopamine Transporter (DAT), SLC6A3 (gene 6531) (UniProt Q01959). Briefly: NVS_TR_hDAT: NovaScreen (NVS) Transporter Assay for human Dopamine Transporter (DAT) (AID 2283374).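 Note: activity means loss of bound radioligand signal relative to DMSO.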 Summed up:
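hDAT membranes + tritiated/iodinated radioligand, competitive displacement; 1 h; filter scintillation readout. Single conc 25 uM (duplicate), then conc-response for actives. DMSO = negative control.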

In experiment [10] the target is human Norepinephrine Transporter (NET), SLC6A2 (gene 6530) (UniProt P23975). Briefly: NVS_TR_hNET: NovaScreen (NVS) Transporter Assay for human Norepinephrine Transporter (NET) (AID 2283377).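 For AC50: displacement of radioligand from human NET seen as loss of scintillation signal.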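 Note: cell-free membrane protein extracted from CHO cells expressing human NET.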 Summed up: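 CHO cell extracts expressing the transporter; tritiated or iodinated tracer displaced competitively; filtration plus scintillation readout at 1 h. Single-point duplicates at 25 uM, concentration series for follow-up; activity = signal drop relative to DMSO.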

In experiment [11] the test system is guinea pig Dopamine Transporter (DAT), gene 100714898. Briefly: NVS_TR_gDAT: NovaScreen (NVS) Transporter Assay for guinea pig Dopamine Transporter (DAT) (AID 2283369).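 Note: active compounds lower bound radioligand signal relative to DMSO.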 Summed up: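 Primary pass: duplicate wells at 25 uM, threshold e.g. 30% inhibition. Follow-up: singleton concentration-response, highest 50 uM. Radioligand binding on guinea pig striatal membranes, 2 h, filtration scintillation detection.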

For experiment [12], the target named is Retinoic acid receptor alpha (Homo sapiens) (UniProt P10276). Briefly: NVS_NR_hRAR_Antagonist: NovaScreen (NVS) Nuclear Receptor Binding Assay for human Retinoic Acid Alpha Receptor Antagonism (RAR) (AID 2283358). The method in brief: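 Read-out: time-resolved FRET binding signal, 2 h post-dose, cell-free extracted protein. Antagonism scored as signal loss versus DMSO negative control. Primary single-concentration screen at 25 uM in duplicate; concentration series for actives.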

SMILES strings stand for the structures. Records with an inconclusive call do not appear. The source made the active and inactive calls. Rule for the calls, unless noted: active = hit-call score of the fitted dose curve at least 0.9, where 1 is the maximum; inconclusive = response in the unintended direction; inactive = score below 0.9.

Nuclear receptor subfamily 1 group I member 2 (Homo sapiens), sequence (O75469 whole entry, looked up): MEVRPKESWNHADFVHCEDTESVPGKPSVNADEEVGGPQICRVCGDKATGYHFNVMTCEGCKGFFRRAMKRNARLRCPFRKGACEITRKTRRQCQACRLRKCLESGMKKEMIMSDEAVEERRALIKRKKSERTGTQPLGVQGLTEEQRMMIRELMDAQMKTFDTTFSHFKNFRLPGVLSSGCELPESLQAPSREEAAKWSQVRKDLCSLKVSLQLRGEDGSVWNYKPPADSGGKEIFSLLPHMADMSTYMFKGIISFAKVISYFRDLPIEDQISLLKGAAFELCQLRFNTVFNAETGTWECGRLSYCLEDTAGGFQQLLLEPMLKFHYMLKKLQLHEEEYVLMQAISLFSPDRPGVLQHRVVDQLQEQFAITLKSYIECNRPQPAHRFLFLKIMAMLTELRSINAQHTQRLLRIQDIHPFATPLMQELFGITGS
Estrogen receptor beta (Homo sapiens), sequence (Q92731 whole entry, looked up, the tested form may be a part): as the sequence (Q92731 whole entry, looked up, the tested form may be a part) above
Estrogen receptor (Homo sapiens), sequence (P03372 whole entry, looked up): as the sequence (P03372 whole entry, looked up, the tested form may be a part) above
human Dopamine Transporter (DAT), SLC6A3 (gene 6531), sequence (Q01959 whole entry, looked up): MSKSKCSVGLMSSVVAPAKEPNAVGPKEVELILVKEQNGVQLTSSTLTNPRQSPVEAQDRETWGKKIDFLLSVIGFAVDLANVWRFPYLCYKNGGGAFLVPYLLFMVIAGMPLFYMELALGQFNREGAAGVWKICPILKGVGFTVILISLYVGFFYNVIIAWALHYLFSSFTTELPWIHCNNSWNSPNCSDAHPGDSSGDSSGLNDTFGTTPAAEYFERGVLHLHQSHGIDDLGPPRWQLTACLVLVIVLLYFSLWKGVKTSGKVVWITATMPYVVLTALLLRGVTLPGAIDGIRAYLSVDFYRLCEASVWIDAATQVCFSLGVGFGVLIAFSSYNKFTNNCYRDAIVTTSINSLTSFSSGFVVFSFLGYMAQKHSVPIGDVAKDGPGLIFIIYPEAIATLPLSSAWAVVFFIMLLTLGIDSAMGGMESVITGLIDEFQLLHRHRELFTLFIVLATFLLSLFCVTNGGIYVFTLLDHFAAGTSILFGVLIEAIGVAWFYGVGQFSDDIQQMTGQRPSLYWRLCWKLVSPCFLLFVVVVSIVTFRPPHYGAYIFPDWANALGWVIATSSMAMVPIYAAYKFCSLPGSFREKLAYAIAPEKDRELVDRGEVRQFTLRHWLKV

On to `CCCCCCCCOS(=O)(=O)O`, for which the outcome in experiment [1], in experiment [2], in experiment [3], in [4] and in [5] was inactive.
Take `CCCCN(CCCC)CCCCCCN(CCCC)CCCC`: the outcome in [1], in experiment [2], in experiment [6] and in experiment [4] was inactive.
As for `CCCO`, the result in experiment [1], in experiment [2], in [4] and in [5] was inactive.
Regarding `CC(O)CN` (stereo not given), the result in [1], in [2] and in [4] was inactive.
As to `CC(=O)OC(C)(C)C`, the outcome in [1], in [2] and in experiment [4] was inactive.
As for `CCCCCCC(C)O` (stereo not given), the outcome in [1], in [2] and in [4] was inactive.
In the case of `CCCc1ccc(O)cc1`, the half-maximal activity concentration (AC50) (as a rule, the concentration at which the activity in the assay is half-maximal) in experiment [1] was 43 µM (active); in experiment [2], 33.4 µM (active); in experiment [4], 46.5 µM (active).
`CC(C)(CO)CO`: the outcome in [1], in experiment [7], in [4] and in [5] was inactive.
Turning to `CC(C)N(c1ccccc1)C(C)C`, the outcome in experiment [1], in experiment [2], in experiment [4] and in experiment [5] was inactive.
For the compound `CN(C)C(=O)Nc1ccccc1`, the result in [1], in experiment [8] and in experiment [4] was inactive.
`CCOCC(C)O` (stereo not given): the result in [1], in experiment [2], in experiment [4] and in experiment [5] was inactive.
As to `OCC=Cc1ccccc1`, the result in experiment [1], in experiment [2], in experiment [4] and in experiment [5] was inactive.
For `CCCC[N+](C)(CCCC)CCCC`, the outcome in experiment [1], in experiment [2] and in experiment [4] was inactive.
Regarding `CCCC(O)C(CC)CO` (stereo not given), the outcome in experiment [1], in experiment [2] and in [4] was inactive.
Consider `CCCCCCCCCOS(=O)(=O)O`, for which the outcome in [1], in [2] and in experiment [5] was inactive.
Consider `CCCCOCCOCCOCCO`, for which the result in [1], in experiment [2], in experiment [4] and in experiment [5] was inactive.
For the compound `COC(=O)c1cccc(C(=O)OC)c1`, the result in experiment [1] and in experiment [4] was inactive. In addition, in [7], the AC50 is 1.63 µM (active).
On to `CC(C)C(=O)c1ccccc1`, for which the result in [1], in experiment [8], in experiment [4] and in experiment [5] was inactive.
In the case of `COc1ccc2[nH]cc(CCNC(C)=O)c2c1`, the outcome in experiment [1], in experiment [2], in experiment [4] and in [5] was inactive.
Turning to `CCCCCCCC(=O)N(C)C`, the outcome in [1], in experiment [2] and in experiment [4] was inactive.
For the compound `CCc1cccc(O)c1`, the result in experiment [1], in [2], in [4] and in experiment [5] was inactive.
As to `CCCCCCCCCO`, the outcome in experiment [1], in experiment [2] and in experiment [4] was inactive.
For `Cc1cccc(O)c1`, the result in [1], in [2] and in experiment [4] was inactive.
With `CCCc1ccc(N)cc1`, the outcome in experiment [1], in experiment [2], in experiment [4] and in [5] was inactive.
For `NCCN1CCNCC1`, the result in [1], in experiment [8], in experiment [4] and in experiment [5] was inactive.
As to `CC(C)CCCC(C)(C)O`, the outcome in [1], in experiment [3] and in experiment [4] was inactive.
`CCCC1CCC(=O)CC1`: the outcome in [1], in [2] and in experiment [4] was inactive.
Turning to `[Na+]`, the result in [1], in experiment [2], in experiment [4] and in [5] was inactive.
Turning to `CC12CCC(C1)C(C)(C)C2O` (stereo not given), the outcome in experiment [1], in [2], in experiment [4] and in experiment [5] was inactive.
For the compound `CCC(C)COC(=O)CC(C)C` (stereo not given), the outcome in experiment [1], in [2] and in experiment [4] was inactive.
Turning to `COC(=O)c1ccc(C(=O)OC)cc1`, the outcome in experiment [1], in experiment [2] and in experiment [4] was inactive.
Turning to `CCC(C)C1CCCCC1=O` (stereo not given), the result in experiment [1], in [2], in [4] and in experiment [5] was inactive.
In the case of `O=C(OCc1ccccc1)c1ccccc1O`, the AC50 was 44.5 µM (active) in experiment [1], 54.6 µM (active) in experiment [2] and 49.7 µM (active) in experiment [4].
For `COc1ccccc1O`, the result in [1], in experiment [2], in experiment [4] and in experiment [5] was inactive.
`CN(C)C`: the outcome in experiment [1], in experiment [8] and in [4] was inactive.
On to `CC(=O)CC(=O)N(C)C`, for which the result in experiment [1], in experiment [2] and in experiment [4] was inactive.
For the compound `c1ccc(OCCOc2ccccc2)cc1`, the outcome in [1], in experiment [2], in [4] and in experiment [5] was inactive.
Regarding `CC(=O)c1ccc(O)cc1`, the outcome in [1], in experiment [2], in experiment [4] and in [5] was inactive.
Turning to `CCC(=O)OC(C)(C)C1CC=C(C)CC1` (stereo not given), the outcome in experiment [1], in [2], in [4] and in experiment [5] was inactive.
For the compound `CC1=CCC(C(C)C)=CC1`, in [5], the compound was classed as inactive.
Regarding `CCOC(=O)C=Cc1ccccc1`, in experiment [9], the compound was classed as inactive. Moreover, the AC50 in [10] was 25 µM (active).
Regarding `CC1COC(=O)O1` (stereo not given), the result in [1], in experiment [7], in [4] and in experiment [5] was inactive.
As for `c1ccc(Cc2ccccc2)cc1`, the outcome in [1], in experiment [4] and in [5] was inactive.
For `O=C(O)c1ccccc1O`, the result in experiment [3] and in experiment [5] was inactive.
Take `CC(=O)Oc1c(C)c(C)c2c(c1C)CC[C@@](C)(CCC[C@H](C)CCC[C@H](C)CCCC(C)C)O2`: the compound was classed as inactive in experiment [8], in [3] and in [5].
As to `COc1ccc(OC)cc1`, the compound was called inactive in experiment [5].
Consider `CC(C)(C)c1cccc(O)c1`, for which the compound was classed as inactive in experiment [7] and in experiment [5].
On to `C=CC(C)CCCC(C)(C)O` (stereo not given), for which the result in [1] and in experiment [4] was inactive.
Take `CC1=CCC(=C(C)C)CC1`: the result in experiment [8], in experiment [3] and in experiment [5] was inactive.
In the case of `CC(=O)OC(C)(C)C1CC=C(C)CC1` (stereo not given), the outcome in [5] was inactive.
In the case of `O=C(O)C1=NN(c2ccc(S(=O)(=O)O)cc2)C(=O)C1`, the compound was classed as inactive in experiment [8].
For `CC(C)(O)CCc1ccccc1`, the AC50 in experiment [11] was 25 µM (active). The result in [9] was inactive.
For the compound `CCCCOCCOCCO`, the outcome in experiment [1] and in [4] was inactive.
For `NC(N)=S`, the result in experiment [5] was inactive.
With `CC1=CCC(C(C)(C)O)CC1` (stereo not given), the call in [3] and in experiment [7] was inactive.
Regarding `[O-]/[N+](=N\O)c1ccccc1`, the result in experiment [2], in experiment [8], in experiment [3] and in experiment [4] was inactive.
`CC(O)CNCC(C)O` (stereo not given): in experiment [5], the AC50 is 29.8 µM (active).
For `C=C(C)C(N)=O`, the outcome in [10] and in [5] was inactive.
With `COC(=O)C(C)Oc1ccc(Oc2ncc(C(F)(F)F)cc2Cl)cc1` (stereo not given), the compound was classed as inactive in [2], in experiment [4] and in experiment [5].
With `CCCCCCCCCCCCOCCOS(=O)(=O)O`, the half-maximal activity concentration (AC50) was 16.2 µM (active) in experiment [12], 5.08 µM (active) in experiment [6], 25 µM (active) in experiment [8] and 10 µM (active) in [5].
As for `O=Cc1ccccc1O`, the outcome in experiment [5] was inactive.
